The supplement of paper PMC10849652
About 7,900 targets were measured; listed, in parts, are those with a hit and a random draw of the rest. About 0.6% of all pairs of compound and target were hits. A number with no mark means an inactive call.

Key:
Assay in all cases: log2 fold change, soluble protein after heating vs DMSO (PISA); higher = thermal stabilisation; K562 cells, 10 uM, 30 min; active = over 0.2 and 3.5 SD of the protein, either way, in both replicates (recomputed)
[1] = compound: COC1=CC=C(C=C1)CN2C=CC3=C2C=C(C=C3)C(=O)NO
How it was run: (§1)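 Aliquots of K562 cells (2×10^6 cells/mL) treated with 10 μM compound for 30 min were heated for 3 min over 48°C-58°C. After pooling and extraction in PBS with 0.5% NP-40 at 4°C, soluble protein from a 21,000xg, 90 min spin was quantified by TMTpro 16plex LC-MS/MS with channel sums equalised. Thermal stability is expressed against control samples, from duplicates, as a log2 fold change.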

[2] = compound: CON(C)C(=O)N1N=C(c2cc(F)ccc2F)S[C@@]1(CCCN)c1ccccc1 [filanesib]
How it was run: as §1

[3] = compound: CO[C@H]1C[C@@H]2CC[C@@H](C)[C@@](O)(O2)C(=O)C(=O)N2CCCC[C@H]2C(=O)O[C@H]([C@H](C)C[C@@H]2CC[C@H](n3cnnn3)[C@H](OC)C2)CC(=O)[C@H](C)/C=C(\C)[C@@H](O)[C@@H](OC)C(=O)[C@H](C)C[C@H](C)/C=C/C=C/C=C/1C [zotarolimus]
How it was run: as §1

[4] = compound: COc1cc(C(=O)O)ccc1NC(=O)[C@@H]1N[C@@H](CC(C)(C)C)[C@](C#N)(c2ccc(Cl)cc2F)[C@H]1c1cccc(Cl)c1F [idasanutlin]
How it was run: as §1

[5] = compound: COc1cc(Nc2ncc3c(n2)-c2ccc(Cl)cc2C(c2c(F)cccc2OC)=NC3)ccc1C(=O)O [alisertib]
How it was run: as §1

[6] = compound: COc1cc2nc(-c3cc(F)ccc3O)nc(N[C@@H]3CNC[C@H]3C(C)(C)O)c2cc1OC
How it was run: as §1

[7] = compound: COc1cc2ncnc(Nc3ccc(F)c(Cl)c3)c2cc1OCCCN1CCOCC1 [gefitinib]
How it was run: as §1

[8] = compound: COc1cccc2cc(-c3nc([C@H]4CC[C@H](C(=O)O)CC4)n4ncnc(N)c34)[nH]c12
How it was run: as §1

[9] = compound: CS(=O)(=O)CCNCc1ccc(-c2ccc3ncnc(Nc4ccc(OCc5cccc(F)c5)c(Cl)c4)c3c2)o1 [lapatinib]
How it was run: as §1

[10] = compound: CS(=O)(=O)N1CCN(Cc2cc3nc(-c4cccc5[nH]ncc45)nc(N4CCOCC4)c3s2)CC1 [pictilisib]
How it was run: as §1

[11] = compound: CS(=O)(=O)c1ccc(-c2cnc(N)c(C(=O)Nc3ccccc3)n2)cc1
How it was run: as §1

[12] = compound: C[C@@H](Oc1cc(-c2cnn(C3CCNCC3)c2)cnc1N)c1c(Cl)ccc(F)c1Cl [crizotinib]
How it was run: as §1

[13] = compound: C[C@@H]1COCCN1C2=NC(=NC(=C2)C3(CC3)S(=O)(=O)C)C4=C5C=CNC5=CC=C4
How it was run: as §1

[14] = compound: C[C@H](C1=CC=C(C=C1)C(=O)NC2=C3C=CNC3=NC=C2)N
How it was run: as §1

[15] = compound: C[C@H](Nc1ncnc2nc[nH]c12)c1cc2cccc(Cl)c2c(=O)n1-c1ccccc1 [duvelisib]
How it was run: as §1

[16] = compound: Cc1cc(Nc2cc(CN3CCOCC3)c3nc(C)c(Cc4ccc(Cl)cc4F)n3n2)n[nH]1 [gandotinib]
How it was run: as §1

[17] = compound: Cc1cc(Nc2cc(N3CCN(C)CC3)nc(Sc3ccc(NC(=O)C4CC4)cc3)n2)n[nH]1 [tozasertib]
How it was run: as §1

[18] = compound: Cc1cc(SCc2sc(-c3ccc(C(F)(F)F)cc3)nc2C)ccc1OCC(=O)O
How it was run: as §1

[19] = compound: Cc1ccc(-n2nc(C(C)(C)C)cc2NC(=O)Nc2ccc(OCCN3CCOCC3)c3ccccc23)cc1 [doramapimod]
How it was run: as §1

[20] = compound: Cc1ccc(C(=O)N(CCCN)[C@@H](c2nc3cc(Cl)ccc3c(=O)n2Cc2ccccc2)C(C)C)cc1 [ispinesib]
How it was run: as §1

Sequence of UniProt O75909 (O75909 whole entry, looked up): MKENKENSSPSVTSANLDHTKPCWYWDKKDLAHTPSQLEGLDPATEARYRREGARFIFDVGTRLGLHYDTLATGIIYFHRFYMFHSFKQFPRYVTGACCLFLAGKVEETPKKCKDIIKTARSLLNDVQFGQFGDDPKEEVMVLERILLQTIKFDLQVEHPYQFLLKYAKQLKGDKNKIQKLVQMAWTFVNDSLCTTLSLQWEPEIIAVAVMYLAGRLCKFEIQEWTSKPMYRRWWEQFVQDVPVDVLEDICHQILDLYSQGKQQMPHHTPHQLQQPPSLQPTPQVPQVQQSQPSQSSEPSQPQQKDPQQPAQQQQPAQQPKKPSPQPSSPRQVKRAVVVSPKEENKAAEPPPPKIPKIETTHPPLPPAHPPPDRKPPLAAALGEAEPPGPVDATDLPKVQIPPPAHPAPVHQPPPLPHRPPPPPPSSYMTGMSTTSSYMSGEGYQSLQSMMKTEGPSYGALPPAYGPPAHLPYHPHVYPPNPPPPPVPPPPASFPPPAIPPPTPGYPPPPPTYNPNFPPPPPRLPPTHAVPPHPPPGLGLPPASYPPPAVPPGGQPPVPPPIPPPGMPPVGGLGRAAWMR
Sequence of UniProt Q99627 (Q99627 whole entry, looked up): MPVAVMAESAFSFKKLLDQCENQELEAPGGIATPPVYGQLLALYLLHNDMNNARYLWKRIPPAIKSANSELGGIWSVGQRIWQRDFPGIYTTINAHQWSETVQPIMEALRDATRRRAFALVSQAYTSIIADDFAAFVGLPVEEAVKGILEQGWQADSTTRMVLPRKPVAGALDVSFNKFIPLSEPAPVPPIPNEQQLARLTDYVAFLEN
Sequence of UniProt Q8N1A6 (Q8N1A6 whole entry, looked up): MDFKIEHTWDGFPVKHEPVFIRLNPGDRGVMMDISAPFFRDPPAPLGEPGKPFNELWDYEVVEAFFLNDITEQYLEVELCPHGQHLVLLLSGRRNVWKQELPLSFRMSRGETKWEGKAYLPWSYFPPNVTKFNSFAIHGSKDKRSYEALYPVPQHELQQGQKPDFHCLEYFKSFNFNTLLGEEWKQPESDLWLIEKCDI
Sequence of UniProt P68400 (P68400 whole entry, looked up): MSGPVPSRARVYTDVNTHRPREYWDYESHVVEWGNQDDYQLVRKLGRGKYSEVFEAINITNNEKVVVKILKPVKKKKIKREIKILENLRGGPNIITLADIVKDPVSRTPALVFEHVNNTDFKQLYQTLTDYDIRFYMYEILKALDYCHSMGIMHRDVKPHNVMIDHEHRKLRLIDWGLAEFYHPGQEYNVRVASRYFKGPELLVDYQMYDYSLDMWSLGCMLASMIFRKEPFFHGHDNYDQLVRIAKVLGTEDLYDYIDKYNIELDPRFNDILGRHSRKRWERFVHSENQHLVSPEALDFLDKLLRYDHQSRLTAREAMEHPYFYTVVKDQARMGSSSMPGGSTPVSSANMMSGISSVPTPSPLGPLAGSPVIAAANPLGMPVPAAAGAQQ
Sequence of UniProt P48730 (P48730 whole entry, looked up): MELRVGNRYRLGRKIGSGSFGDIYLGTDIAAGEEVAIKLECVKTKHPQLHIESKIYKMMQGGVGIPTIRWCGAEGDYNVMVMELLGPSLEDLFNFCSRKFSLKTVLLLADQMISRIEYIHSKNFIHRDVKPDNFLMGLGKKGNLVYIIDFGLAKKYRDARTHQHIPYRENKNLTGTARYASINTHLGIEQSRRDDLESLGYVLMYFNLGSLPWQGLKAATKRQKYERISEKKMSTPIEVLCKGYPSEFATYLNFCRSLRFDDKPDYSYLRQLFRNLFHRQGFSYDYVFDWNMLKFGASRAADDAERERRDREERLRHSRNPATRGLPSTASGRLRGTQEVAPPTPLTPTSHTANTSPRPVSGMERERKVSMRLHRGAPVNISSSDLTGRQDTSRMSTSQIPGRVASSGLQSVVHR
Sequence of UniProt Q96JM3 (Q96JM3 whole entry, looked up): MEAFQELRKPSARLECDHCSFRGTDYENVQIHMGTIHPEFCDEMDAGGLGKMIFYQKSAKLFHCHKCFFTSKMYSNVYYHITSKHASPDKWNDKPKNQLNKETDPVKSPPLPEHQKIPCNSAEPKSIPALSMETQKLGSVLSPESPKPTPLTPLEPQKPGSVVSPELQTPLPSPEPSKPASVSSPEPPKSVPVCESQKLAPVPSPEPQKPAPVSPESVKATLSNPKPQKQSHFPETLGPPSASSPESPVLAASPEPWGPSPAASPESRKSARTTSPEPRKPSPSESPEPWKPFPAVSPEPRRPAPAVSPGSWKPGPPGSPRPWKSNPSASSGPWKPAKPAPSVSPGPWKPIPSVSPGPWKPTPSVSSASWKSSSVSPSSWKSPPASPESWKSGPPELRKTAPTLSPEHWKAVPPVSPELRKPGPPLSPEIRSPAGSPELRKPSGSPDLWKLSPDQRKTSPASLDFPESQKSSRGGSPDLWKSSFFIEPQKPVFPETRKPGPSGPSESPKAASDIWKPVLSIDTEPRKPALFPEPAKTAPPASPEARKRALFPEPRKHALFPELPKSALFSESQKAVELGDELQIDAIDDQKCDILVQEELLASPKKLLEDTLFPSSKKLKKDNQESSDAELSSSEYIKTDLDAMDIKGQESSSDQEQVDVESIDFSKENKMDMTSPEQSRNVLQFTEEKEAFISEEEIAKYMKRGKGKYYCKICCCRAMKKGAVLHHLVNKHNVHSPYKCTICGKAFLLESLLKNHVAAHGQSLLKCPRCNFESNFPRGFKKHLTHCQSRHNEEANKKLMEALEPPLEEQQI
Sequence of UniProt Q9Y6H1 (Q9Y6H1 whole entry, looked up): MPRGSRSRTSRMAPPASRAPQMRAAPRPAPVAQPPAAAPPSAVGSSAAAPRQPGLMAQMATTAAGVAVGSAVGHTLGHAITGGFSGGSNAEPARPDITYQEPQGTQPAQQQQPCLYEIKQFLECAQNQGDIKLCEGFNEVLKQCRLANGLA
Sequence of UniProt P00915 (P00915 whole entry, looked up): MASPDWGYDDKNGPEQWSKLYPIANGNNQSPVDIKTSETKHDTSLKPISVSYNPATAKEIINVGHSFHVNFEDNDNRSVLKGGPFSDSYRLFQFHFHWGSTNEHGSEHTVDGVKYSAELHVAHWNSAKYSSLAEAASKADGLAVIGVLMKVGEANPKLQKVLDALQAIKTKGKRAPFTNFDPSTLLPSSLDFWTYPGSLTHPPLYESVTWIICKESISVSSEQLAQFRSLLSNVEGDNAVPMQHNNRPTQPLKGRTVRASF
Sequence of UniProt P0C0L4 (P0C0L4 whole entry, looked up): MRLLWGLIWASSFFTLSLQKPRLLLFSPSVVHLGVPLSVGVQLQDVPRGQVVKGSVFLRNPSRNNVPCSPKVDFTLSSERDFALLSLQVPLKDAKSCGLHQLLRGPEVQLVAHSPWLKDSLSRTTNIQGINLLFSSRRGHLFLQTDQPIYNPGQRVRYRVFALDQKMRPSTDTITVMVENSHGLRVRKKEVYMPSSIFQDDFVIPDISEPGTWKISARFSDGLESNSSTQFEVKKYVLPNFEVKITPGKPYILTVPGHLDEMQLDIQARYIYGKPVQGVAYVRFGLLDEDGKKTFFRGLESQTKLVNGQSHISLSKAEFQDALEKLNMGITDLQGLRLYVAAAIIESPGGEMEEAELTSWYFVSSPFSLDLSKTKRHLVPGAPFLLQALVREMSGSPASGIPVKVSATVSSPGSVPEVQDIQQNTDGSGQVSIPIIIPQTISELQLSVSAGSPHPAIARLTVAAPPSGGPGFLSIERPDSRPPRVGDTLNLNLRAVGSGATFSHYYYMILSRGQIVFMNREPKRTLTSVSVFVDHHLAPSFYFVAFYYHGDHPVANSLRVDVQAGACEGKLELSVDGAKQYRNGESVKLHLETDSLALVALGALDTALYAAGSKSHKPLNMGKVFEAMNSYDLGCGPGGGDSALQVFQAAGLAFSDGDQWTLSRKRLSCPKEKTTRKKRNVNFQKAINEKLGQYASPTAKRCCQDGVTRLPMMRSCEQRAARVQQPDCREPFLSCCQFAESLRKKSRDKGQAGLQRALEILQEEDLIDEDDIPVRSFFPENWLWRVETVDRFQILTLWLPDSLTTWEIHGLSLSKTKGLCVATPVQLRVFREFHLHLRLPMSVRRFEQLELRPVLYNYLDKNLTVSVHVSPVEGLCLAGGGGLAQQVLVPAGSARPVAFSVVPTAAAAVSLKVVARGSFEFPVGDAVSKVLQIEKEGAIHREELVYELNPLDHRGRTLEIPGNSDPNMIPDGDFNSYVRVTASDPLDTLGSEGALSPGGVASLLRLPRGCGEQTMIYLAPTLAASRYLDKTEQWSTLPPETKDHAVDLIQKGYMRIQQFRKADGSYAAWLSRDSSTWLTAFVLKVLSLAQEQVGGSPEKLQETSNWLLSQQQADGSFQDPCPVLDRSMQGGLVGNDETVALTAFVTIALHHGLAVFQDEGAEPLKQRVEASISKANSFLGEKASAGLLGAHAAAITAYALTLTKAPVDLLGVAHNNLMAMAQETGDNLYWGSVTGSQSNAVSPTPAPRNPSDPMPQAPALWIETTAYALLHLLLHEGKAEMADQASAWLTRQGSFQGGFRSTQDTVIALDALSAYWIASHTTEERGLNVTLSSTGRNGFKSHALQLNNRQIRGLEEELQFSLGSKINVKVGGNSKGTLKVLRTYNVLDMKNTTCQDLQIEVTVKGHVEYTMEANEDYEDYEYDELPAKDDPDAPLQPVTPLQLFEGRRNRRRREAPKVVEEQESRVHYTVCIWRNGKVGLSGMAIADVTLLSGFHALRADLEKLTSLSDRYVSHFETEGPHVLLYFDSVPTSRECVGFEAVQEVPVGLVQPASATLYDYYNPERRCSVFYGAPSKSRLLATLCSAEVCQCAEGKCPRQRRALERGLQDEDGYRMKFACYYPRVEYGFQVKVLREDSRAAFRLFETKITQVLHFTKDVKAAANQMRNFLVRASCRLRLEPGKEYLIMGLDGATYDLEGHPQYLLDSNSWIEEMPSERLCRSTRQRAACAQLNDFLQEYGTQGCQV
Sequence of UniProt P61024 (P61024 whole entry, looked up): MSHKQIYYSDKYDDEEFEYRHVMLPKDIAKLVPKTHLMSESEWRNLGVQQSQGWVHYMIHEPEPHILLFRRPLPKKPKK

| Target | log2 fold change [1] | log2 fold change [2] | log2 fold change [3] | log2 fold change [4] | log2 fold change [5] | log2 fold change [6] | log2 fold change [7] | log2 fold change [8] | log2 fold change [9] | log2 fold change [10] | log2 fold change [11] | log2 fold change [12] | log2 fold change [13] | log2 fold change [14] | log2 fold change [15] | log2 fold change [16] | log2 fold change [17] | log2 fold change [18] | log2 fold change [19] | log2 fold change [20] |
| --- | --- | --- | --- | --- | --- | --- | --- | --- | --- | --- | --- | --- | --- | --- | --- | --- | --- | --- | --- | --- |
| CALB1 (UniProt P05937) | 0.029 | -0.192 | 0.006 | -0.024 | -0.022 | -0.071 | -0.024 | 0.015 | 0.013 | 0.027 | 0.033 | -0.166 | 0.015 | -0.039 | -0.031 | -0.038 | 0.022 | 0.017 | -0.006 | -0.105 |
| CHCHD2 (UniProt Q9Y6H1) | 0.101 | 0.026 | -0.024 | -0.457 (active) | 0.053 | -0.002 | -0.028 | -0.155 | -0.024 | 0.031 | 0 | 0.161 | -0.017 | -0.075 | 0.097 | -0.107 | 0.059 | -0.016 | -0.037 | 0.066 |
| CHAC2 (UniProt Q8WUX2) | -0.007 | -0.032 | 0.066 | -0.019 | 0.026 | -0.061 | -0.03 | 0.06 | 0.029 | 0.077 | 0.026 | 0.048 | 0.021 | -0.071 | 0.04 | -0.014 | 0.059 | 0.008 | -0.021 | 0.071 |
| CPT1A (UniProt P50416) | 0.073 | 0.204 | 0.118 | 0.086 | 0.235 | 0.308 | 0.028 | -0.151 | 0.1 | 0.257 | 0.043 | 0.546 (active) | 0.02 | 0.047 | 0.022 | 0.211 | 0.161 | 0.079 | 0.012 | 0.322 |
| CSNK1D (UniProt P48730) | 0.045 | 0.153 | -0.019 | 0.027 | -0.016 | -0.049 | -0.006 | -0.009 | 0.041 | -0.053 | 0.12 | -0.103 | -0.246 | 0.055 | -0.039 | 0.054 | -0.028 | 0.069 | 0.109 | -0.116 |
| CCNK isoform 4 (UniProt O75909) | -0.067 | 0.177 | 0.163 | 0.061 | -0.013 | -0.021 | -0.014 | 0.024 | 0.066 | -0.033 | -0.014 | -0.023 | 0.073 | -0.042 | -0.06 | 0.324 (active) | 0.157 | 0.016 | 0.157 | 0.03 |
| CDK5RAP1 (UniProt Q96SZ6) | -0.395 (active) | -0.049 | 0.066 | -0.076 | -0.057 | 0.131 | -0.074 | 0.055 | -0.034 | 0.075 | 0.005 | 0.041 | 0.033 | 0.031 | -0.006 | 0.033 | 0.003 | -0.025 | 0.05 | 0.048 |
| CHAMP1 (UniProt Q96JM3) | -0.001 | -0.008 | 0.07 | 0.005 | 0.006 | 0.025 | 0.029 | 0.022 | -0.065 | 0.107 | 0.02 | -0.154 | 0.074 | -0.071 | -0.076 | -0.046 | 0.045 | -0.049 | -0.003 | -0.185 |
| COPS8 (UniProt Q99627) | 0.006 | 0.023 | 0.045 | -0.017 | 0.042 | -0.078 | -0.028 | 0.117 | -0.01 | -0.014 | -0.017 | 0.07 | 0.13 | -0.148 | 0.096 | 0.048 | 0.028 | 0.054 | 0.107 | 0.05 |
| CPSF3 (UniProt Q9UKF6) | -0.063 | 0.033 | 0.011 | -0.007 | -0.067 | -0.021 | 0 | -0.012 | 0.009 | -0.025 | -0.004 | 0.01 | 0.013 | -0.006 | 0.011 | -0.052 | 0.117 | 0.031 | 0 | -0.003 |
| C4orf33 (UniProt Q8N1A6) | -0.055 | 0.072 | -0.009 | -0.054 | -0.17 | -0.026 | 0.029 | 0.061 | 0 | 0.049 | 0.025 | -0.098 | 0.001 | -0.209 | 0.033 | 0.019 | -0.093 | 0.005 | -0.003 | -0.038 |
| CKS1B (UniProt P61024) | -0.045 | 0.047 | 0.013 | -0.011 | -0.012 | -0.048 | -0.008 | 0.031 | 0.004 | -0.007 | -0.013 | 0.063 | 0.06 | -0.051 | 0.022 | 0 | 0.02 | -0.093 | -0.026 | 0.224 |
| CSNK2A1 (UniProt P68400) | -0.025 | 0.03 | -0.015 | -0.009 | -0.073 | -0.167 | -0.023 | 0.066 | 0.032 | 0.102 | 0.055 | -0.04 | 0.016 | -0.17 | 0.01 | 0.043 | -0.004 | 0.005 | -0.022 | 0.029 |
| C4A (UniProt P0C0L4) | 0.042 | 0.014 | -0.615 (active) | 0.068 | -0.005 | 0.001 | -0.198 | 0.175 | -0.078 | -0.291 | -0.096 | 0.065 | 0.088 | 0.056 | 0.026 | -0.375 | -0.056 | 0.008 | -0.153 | -0.155 |
| CA1 (UniProt P00915) | -0.022 | -0.002 | -0.006 | -0.044 | -0.032 | -0.026 | 0.022 | 0.018 | -0.045 | 0.072 | 0.005 | 0 | 0.046 | -0.094 | -0.001 | -0.036 | 0.018 | 0.019 | -0.012 | 0.116 |
